This is an account of results in PubChem BioAssay (NCATS).

Inconclusive results are not listed. Entries that show only a call come without a potency. Activity calls are given as the source filed them. Calls come from the whole dose curve; as a rule, active = well fitted inhibition curve with a large enough effect; inconclusive = small, poorly fitted or top-dose-only effect; inactive = no such curve, though single readings can be large or run the other way.
Potency is the fitted concentration of half-maximal effect.

The nature of this experiment: qHTS assay for measurement of the activity of small molecule inhibitors on Zika virus induced Caspase-3 activity in human iPSC derived neural progenitor cells (hNPCs) (AID 1224857). Note: nearly all actives have a fitted effect of over 65% in size. The following applies: hNPCs ZIKV-induced caspase-3/7, Caspase-Glo luminescence, 6 h; series mostly up to 45.7 µM. Put shortly:
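Human iPSC-derived neural progenitor cells pretreated 1 hr with compounds, then infected with Zika virus (2 FFU/cell) for 6 hours at 37 C. Caspase-3/7 measured by Caspase-Glo luminescence; % inhibition calculated from induction scaled to uninfected (0%) and infected (100%) wells.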
For orientation: qHTS replaces the single test concentration by a dilution series.
Take `CCCCC(F)(F)[C@@]1(O)CC[C@H]2[C@H](CC(=O)[C@@H]2CCCCCCC(=O)O)O1`: the Potency result was “inactive”.

With `CC(C)CN(C[C@H](O)[C@H](Cc1ccccc1)NC(=O)O[C@H]1CCOC1)S(=O)(=O)c1ccc(N)cc1`, the Potency result is “inactive”. `COc1cc(Cl)cn2c(-c3cccc(NC4CNC4)n3)cnc12`: the Potency result was “inactive”. As for `Cc1cc2nc3c(=O)[nH]c(=O)nc-3n(CC(O)C(O)C(O)CO)c2cc1C` (stereo not drawn), the Potency result was “inactive”.

With `CN1CCN(c2ncc(-c3cc(Cl)cc(Cl)c3Cl)c(N)n2)CC1`, the Potency entry is “inactive”. As for `CC(NCCc1ccc(O)cc1)C(O)c1ccc(O)cc1` (stereo not drawn), the Potency entry is “inactive”. `NC(=O)c1ncn([C@@H]2O[C@H](CO)[C@@H](O)[C@@H]2O)n1`: the Potency result was “inactive”. With `CCCC1OC2C[C@@H]3[C@H]4CCC5=CC(=O)C=C[C@]5(C)[C@H]4C(O)C[C@]3(C)[C@]2(C(=O)CO)O1` (stereo partly drawn), the Potency entry is “inactive”. On to `Nc1ncnc2c1ncn2[C@@H]1O[C@H](CO)[C@@H](O)[C@@H]1O`, for which the Potency result is “inactive”. Turning to `COc1ccc(-c2nc3ccc(C4=NNC(=O)CC4C)cc3[nH]2)cc1` (stereo not drawn), the Potency result is “inactive”.

Turning to `C#CCN(C)CC1=Cc2ccccc2Oc2ccccc21`, the Potency entry was “inactive”. In the case of `O=C(c1ccc(C(=O)N2CCC(N3CCCC3)CC2)c(Nc2ccccc2)c1)N1CCC(N2CCCC2)CC1`, the Potency entry is “inactive”. Turning to `NS(=O)(=O)c1cc(Cl)c(Cl)c(S(N)(=O)=O)c1`, the Potency result was “inactive”.

On to `Cc1nn(Cc2ccccc2Cl)c(C)c1CN(C)CC(O)COc1ccc(Cl)cc1` (stereo not drawn), for which the Potency entry is “inactive”. For `CC(C)c1onc(-c2c(Cl)cccc2Cl)c1COc1ccc(C=Cc2cccc(C(=O)O)c2)c(Cl)c1`, the Potency result is “inactive”. `CC1(C)C(N(O)C(=O)Nc2ccc(Cl)cc2)N(c2ccc(Cl)cc2)C(=O)N1CC(=O)NN=CC=Cc1ccc([N+](=O)[O-])o1` (stereo not drawn): the Potency result was “inactive”. As for `COc1cc2nccc(Oc3ccc(NC(=O)Nc4cc(C)on4)c(Cl)c3)c2cc1OC`, the entry is “inactive”; as for `Nc1ccc(-c2ccc3ncc4ccc(=O)n(-c5cccc(C(F)(F)F)c5)c4c3c2)cn1`, “inactive”. To `COc1c(C)c2c(c(O)c1CC=C(C)CCC(=O)O)C(=O)OC2` belongs “inactive”. For `CNC1[C@H](O)C(O[C@@H]2C(O)C(O[C@H]3O[C@H]([C@@H](C)NC)CC[C@H]3N)[C@@H](N)C[C@H]2N)OC[C@]1(C)O` (stereo partly drawn), the Potency is 18.7 µM (active). `CC(C)=CCCC(C)=CCCC(C)=CCCC(C)=CCCC(C)=CCCC(C)=CCCC(C)=CCCC(C)=CCCC(C)=CCO`: the Potency entry is “inactive”. On to `COc1cc([C@@H]2c3cc4c(cc3[C@@H](O[C@@H]3O[C@@H]5CO[C@@H](C)O[C@@H]5[C@H](O)[C@@H]3O)[C@H]3COC(=O)[C@H]23)OCO4)cc(OC)c1O`, for which the Potency entry is “inactive”. To `C[C@H]1[C@H](O)O[C@@H]2O[C@@]3(C)CC[C@@H]4[C@H](C)CC[C@@H]1[C@@]24OO3` belongs “inactive”.
